In the library only some 4.9% were active in any assay of this set; here they are far more common.
PP5 inh – PP5 (human) phosphatase inhibition. P53041. purified PP5c, OMFP substrate fluorescence. inhibition, % at 6.7 µM. 320,000 tested, 0.18% active;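 active means inhibition above the campaign's mean inhibition across all tested compounds plus 3 SD, cut at about 9.5% in these data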
Target sequence (P53041 whole entry, looked up): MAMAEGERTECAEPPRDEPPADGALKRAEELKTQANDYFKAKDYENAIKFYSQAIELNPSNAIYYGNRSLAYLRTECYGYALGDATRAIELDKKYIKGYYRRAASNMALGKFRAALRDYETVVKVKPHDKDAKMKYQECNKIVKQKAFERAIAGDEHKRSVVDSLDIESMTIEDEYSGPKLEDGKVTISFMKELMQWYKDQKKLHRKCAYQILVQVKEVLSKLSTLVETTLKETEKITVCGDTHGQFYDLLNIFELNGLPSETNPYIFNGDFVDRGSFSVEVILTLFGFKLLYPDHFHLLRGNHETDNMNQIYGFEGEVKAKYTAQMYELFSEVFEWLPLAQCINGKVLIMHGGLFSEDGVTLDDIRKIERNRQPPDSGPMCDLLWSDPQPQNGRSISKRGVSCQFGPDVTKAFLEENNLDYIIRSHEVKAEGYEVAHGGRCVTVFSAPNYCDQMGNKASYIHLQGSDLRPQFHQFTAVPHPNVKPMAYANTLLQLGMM
CSC inhib – cancer stem cell inhibition; cancer stem cell-like cells viability, luminescence; inhibition, % at 7.5 µM; 300,000 tested, 1.1% active; AID 2717; in the data active means inhibition above about 75%; inconclusive means no clear call, values can overlap the other calls; tested in HMLE shEcad cells
PP1 inh – PP1-alpha (human) inhibition in PP5 counter-screen. P62136. purified PP1alpha, OMFP fluorescence. inhibition, % at 6.7 µM. 320,000 tested, 0.9% active. AID 2235;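 active means inhibition above the mean inhibition of all tested compounds plus 3 SD, computed separately for each screening campaign, cut at about 15% in these data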
Beta apoptosis – beta cell apoptosis inhibition. AID 435005. protection from apoptosis, % (no concentration beside the values). 300,000 tested, 0.8% active. INS-1E cytokine-induced death, ATP luminescence, 48 h; percent of positive-control rescue, neutral wells zero;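 active means Every replicate reaches about 75%, or at least half do and their mean reaches it too, limit read from the data; inconclusive means At least half of replicates reach the limit but their mean does not; inactive means Under half of replicates reach the limit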;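 further: higher means more ATP so stronger rescue from cytokine killing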
Calb FLC – affects C. albicans growth with fluconazole; C. albicans CaCi-2 (fluconazole-resistant clinical isolate) + fluconazole, Alamar Blue growth, 48 h; growth inhibition, % (no concentration beside the values); 300,000 tested, 0.57% active; AID 1979;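 active means growth inhibition above about 58% in most replicates, limit read from the data, passing the limit was not always enough; inconclusive means exactly half the replicates above a set limit; inactive means most replicates below a set limit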;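 further: all wells also contain fluconazole at 8 µg/ml as a sub-toxic cotreatment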
Mdm2-MdmX inh – disrupts the human Mdm2-MdmX interaction | O15151+Q00987 | SaOS-2 split-luciferase Mdm2/MdmX complementation, luminescence | inhibition, % at 8 µM | 330,000 tested, 3% active;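 active means inhibition of at least 50% at 8 µM in the primary screen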
PP1 confirm – human PP1 phosphatase inhibition, confirmation. shares compounds with PP1 inh. purified PP1alpha, OMFP substrate fluorescence. inhibition, % at 6.7 µM. 1,900 tested, 52% active;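 active means mean PP1 inhibition above a set limit taken from the earlier primary screen, cut at about 15% in these data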
PP5 inh counter – PP5 phosphatase inhibition, counter-screen for PP1 inhibitors | shares compounds with PP1 inh | purified PP5c, OMFP fluorescence | inhibition, % at 6.7 µM | 1,900 tested, 4% active;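 active means mean PP5 inhibition over triplicate wells above about 9.5% taken from the earlier PP1 screen, limit read from the data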
Mdm2-MdmX conf – human Mdm2/MdmX binding inhibition, confirmed; shares compounds with Mdm2-MdmX inh; luminescent assay; inhibition, % at 8 µM; 10,000 tested, 55% active; in the data active means inhibition above about 40%
A number is an active result.

What do the screens show for `Cc1ccccc1NC(=O)c1ccc([N+](=O)[O-])o1`?
PP5 inh: inactive; CSC inhib: inactive; PP1 inh: inactive; Beta apoptosis: inactive; Calb FLC: inactive; Mdm2-MdmX inh: inactive

Results for O=C(O)CC(NC(=O)Cc1ccc([N+](=O)[O-])cc1)c1ccc2c(c1)OCO2 (stereo not drawn) ?
PP5 inh: inactive; CSC inhib: inactive; PP1 inh: inactive; Beta apoptosis: inactive; Calb FLC: inactive; Mdm2-MdmX inh: inactive

What do the screens show for `CN(C)CCC1Sc2ccccc2Oc2ccccc21` (stereo not drawn)?
PP5 inh: inactive; CSC inhib: inactive; PP1 inh: inactive; Beta apoptosis: inactive; Calb FLC: inactive; Mdm2-MdmX inh: inactive

Results for Cc1c(Cl)cccc1NC(=O)CNC(=O)Cc1c[nH]c2ccccc12 ?
PP5 inh: inactive; CSC inhib: inactive; PP1 inh: inactive; Beta apoptosis: inactive; Mdm2-MdmX inh: inactive

How did CC(NC(=O)C1CCC1)c1ccccc1 (stereo not drawn) do in these assays?
PP5 inh: inactive; CSC inhib: inactive; PP1 inh: inactive; Beta apoptosis: inactive; Calb FLC: inactive; Mdm2-MdmX inh: inactive

What do the screens show for `CCN(CC)c1ccc(C(=O)OCC(=O)NC(C)(C)C)cc1`?
PP5 inh: inactive; CSC inhib: inactive; PP1 inh: inactive; Beta apoptosis: inactive; Calb FLC: inactive; Mdm2-MdmX inh: inactive

What do the screens show for `Cc1ccc(N2CC(C(=O)OCC(=O)NNC(=O)c3ccccc3)CC2=O)cc1` (stereo not drawn)?
PP5 inh: inactive; CSC inhib: inactive; PP1 inh: 35; Beta apoptosis: inactive; Calb FLC: inactive; Mdm2-MdmX inh: inactive; PP1 confirm: inactive; PP5 inh counter: inactive

Results for COc1ccc2nc(N3C(=O)C(O)=C(C(=O)c4ccco4)C3c3ccccc3OC)sc2c1 (stereo not drawn) ?
PP5 inh: inactive; CSC inhib: inactive; PP1 inh: 29; Beta apoptosis: inactive; Calb FLC: inconclusive; Mdm2-MdmX inh: inactive; PP1 confirm: 20; PP5 inh counter: inactive

What do the screens show for `O=C(c1cccc([N+](=O)[O-])c1)N1CCCC(C(=O)N2CCN(c3ccccc3)CC2)C1` (stereo not drawn)?
PP5 inh: inactive; CSC inhib: inactive; PP1 inh: inactive; Beta apoptosis: inactive; Mdm2-MdmX inh: inactive

Results for CCc1nc2ccc(C(=O)NCCCN3CCN(c4ccc(F)cc4)CC3)cc2nc1CC ?
PP5 inh: inactive; CSC inhib: inactive; PP1 inh: inactive; Beta apoptosis: inactive; Calb FLC: inactive; Mdm2-MdmX inh: inactive

Results for O=C(Nc1cccc(O)c1)C(Cc1ccccc1)N1C(=O)c2cccc3cccc(c23)C1=O (stereo not drawn) ?
PP5 inh: inactive; CSC inhib: inactive; PP1 inh: 19; Beta apoptosis: inactive; Calb FLC: inactive; Mdm2-MdmX inh: inactive; PP1 confirm: 29; PP5 inh counter: inactive

How did CCC1CCCCN1S(=O)(=O)c1ccc(C(=O)Nc2nnc(C3CC3)o2)cc1 (stereo not drawn) do in these assays?
PP5 inh: inactive; CSC inhib: inactive; PP1 inh: 23; Beta apoptosis: inactive; Calb FLC: inactive; Mdm2-MdmX inh: inactive; PP1 confirm: 26; PP5 inh counter: inactive

Results for Cc1ccc(-n2c(O)c(/C=N/NC(=O)C3COc4ccccc4O3)c3ccccc3c2=O)cc1 (stereo not drawn) ?
PP5 inh: inactive; PP1 inh: 19; Beta apoptosis: inactive; Calb FLC: inactive; Mdm2-MdmX inh: 60; PP1 confirm: 27; PP5 inh counter: inactive; Mdm2-MdmX conf: inactive

What do the screens show for `O=C(CSc1nc2ccc(NC(=O)CSc3nnnn3Cc3ccccc3)cc2s1)Nc1ccccc1`?
PP5 inh: inactive; CSC inhib: inactive; PP1 inh: 22; Calb FLC: inactive; Mdm2-MdmX inh: 50; PP1 confirm: inactive; PP5 inh counter: inactive; Mdm2-MdmX conf: inactive

How did COc1cc(C(c2c(C(=O)O)[nH]c3ccccc23)c2c(C(=O)O)[nH]c3ccccc23)ccc1OCc1ccccc1 do in these assays?
PP5 inh: inactive; CSC inhib: inactive; PP1 inh: 19.3; Beta apoptosis: inactive; Calb FLC: inactive; Mdm2-MdmX inh: inactive; PP1 confirm: 15.4; PP5 inh counter: inactive

Results for O=C(/C=C/c1cn(-c2ccccc2)nc1-c1cccnc1)c1ccco1 ?
PP5 inh: inactive; CSC inhib: inactive; PP1 inh: 18; Beta apoptosis: inactive; Calb FLC: inactive; Mdm2-MdmX inh: 52; PP1 confirm: inactive; PP5 inh counter: inactive; Mdm2-MdmX conf: inactive

What do the screens show for `O=C(CSc1nc2ncc(Cl)cc2[nH]1)NCC(=O)Nc1ccc(F)c(F)c1F`?
PP5 inh: inactive; CSC inhib: inactive; PP1 inh: inactive; Beta apoptosis: inactive; Calb FLC: inactive; Mdm2-MdmX inh: inactive

What do the screens show for `CC(C)(C)OC(=O)N1CCC(CC2CC(c3cccc(Br)c3)=NO2)(C(=O)O)CC1` (stereo not drawn)?
PP5 inh: inactive; CSC inhib: inactive; PP1 inh: inactive; Calb FLC: inactive; Mdm2-MdmX inh: inactive

What do the screens show for `COc1cnc(-c2ccccn2)nc1Oc1ccc(F)cc1F`?
PP5 inh: inactive; CSC inhib: inactive; PP1 inh: 21; Beta apoptosis: inactive; Calb FLC: inactive; Mdm2-MdmX inh: inactive; PP1 confirm: 23; PP5 inh counter: inactive

Results for COc1c(OC)c(O)c2c(=O)c(O)c(-c3ccccc3)oc2c1OC ?
PP5 inh: inactive; CSC inhib: inactive; PP1 inh: 18; Beta apoptosis: inactive; Calb FLC: inactive; Mdm2-MdmX inh: 81; PP1 confirm: 30; PP5 inh counter: inactive; Mdm2-MdmX conf: inactive

What do the screens show for `Cc1ccccc1C(=O)NCC(=O)Nc1ccc(C)c(S(=O)(=O)N2CCCCCC2)c1`?
PP5 inh: inactive; CSC inhib: inactive; PP1 inh: inactive; Beta apoptosis: inactive; Calb FLC: inactive; Mdm2-MdmX inh: inactive

Results for Cc1c(CCC(=O)O)c(=O)oc2c(C)c(OCc3cc4c(cc3Cl)OCO4)ccc12 ?
PP5 inh: inactive; CSC inhib: inactive; PP1 inh: 20.4; Beta apoptosis: inactive; Calb FLC: inactive; Mdm2-MdmX inh: inactive; PP1 confirm: inactive; PP5 inh counter: inactive

Results for Nc1ccc2nc(CCCO)[nH]c2c1 ?
PP5 inh: inactive; PP1 inh: inactive; Beta apoptosis: inactive; Calb FLC: inactive; Mdm2-MdmX inh: inactive

What do the screens show for `O=C1N/C(=N/O)S/C1=C/c1cccc([N+](=O)[O-])c1`?
PP5 inh: inactive; PP1 inh: inactive; Beta apoptosis: inactive; Calb FLC: inactive; Mdm2-MdmX inh: inactive

What do the screens show for `COc1ccc(CCNc2ccc(C(=O)O)cc2[N+](=O)[O-])cc1OC`?
PP5 inh: inactive; CSC inhib: inactive; PP1 inh: inactive; Beta apoptosis: inactive; Calb FLC: inactive; Mdm2-MdmX inh: inactive

Results for CCOC(=O)c1cc(-c2ccccc2)sc1NC(=O)COC(=O)c1cccc(S(N)(=O)=O)c1 ?
PP5 inh: inactive; CSC inhib: inactive; PP1 inh: 19; Beta apoptosis: inactive; Calb FLC: inactive; Mdm2-MdmX inh: 74; PP1 confirm: 31; PP5 inh counter: inactive; Mdm2-MdmX conf: inactive
